Results filed as inconclusive are left out. A number with no mark means an inactive call. Active and inactive are the calls of the source. The call rests on the fitted dose curve; tested in HEK293 reporter line.
Assay: qHTS for Inhibitors of the Functional Ribonucleoprotein Complex (vRNP) of Lymphocytic Choriomeningitis Arenaviruses (LCMV): Viability assay - alamar blue signal for LCMV Primary Screen (AID 1347085); further: nearly all actives have a fitted effect of over 80% in size
Conditions: alamar blue viability counter-screen, LCMV vRNP screen cells; series mostly up to 57.5 µM; activity change, negative = lower viability: at the top concentration
On the % scale 0 is the no-effect control and ±100 the full control effect; potency means the concentration at half of the fitted maximal effect.

| Compound | activity change, negative = lower viability | Potency |
| --- | --- | --- |
| CC(C)OC(=O)c1ccccc1 | 12.8% [at 115 µM] |  |
| CC1(C)OC2CC3C4CC(F)C5=CC(=O)C=CC5(C)C4C(O)CC3(C)[C@]2(C(=O)CO)O1 (stereo not given in full) | -10.2% |  |
| O=C1NC2C(=CC(O)C(O)C2O)c2cc3c(c(O)c21)OCO3 (stereo not given) | -139% |  |
| Cc1cccc2c3c(ccc12)C1=C(C(=O)C3=O)[C@@H](C)CO1 | 5.18% |  |
| NC(=O)c1ncn([C@@H]2O[C@H](CO)[C@@H](O)[C@@H]2O)c1N | -2.72% |  |
| O=C(O)c1ccco1 | 11.8% [at 115 µM] |  |
| CC(C)(O)C1CC[C@@]2(C)C3CCC4[C@@]5(C)CCCC(C)(C)C5C(O)C[C@]4(C)[C@]3(C)CC[C@@H]12 (stereo not given in full) | 12.2% |  |
| Nc1nc(N)c2[nH]cnc2n1 | 25.7% |  |
| O=C(Nc1ccc(Br)cc1)C(c1ccccc1)c1ccccc1 | 2.5% |  |
| CN1CC(=O)N2C(Cc3c([nH]c4ccccc34)[C@H]2c2ccc3c(c2)OCO3)C1=O (stereo not given in full) | -0.0396% |  |
| CO[C@H]1C=CO[C@@]2(C)Oc3c(C)c(O)c4c(O)c(c5c(c4c3C2=O)NC2(CCN(CC(C)C)CC2)N=5)=NC(=O)C(C)=CC=C[C@H](C)[C@H](O)[C@@H](C)[C@@H](O)[C@@H](C)[C@H](OC(C)=O)[C@H]1C | 3.63% |  |
| CNc1ncnc2c1ncn2[C@@H]1O[C@H](CO)C(O)[C@H]1O (stereo not given in full) | -84.2% |  |
| CC12CCC(=O)C=C1C(O)CC1C2CCC2(C)C1CCC2(O)C(=O)CO (stereo not given) | 3.12% |  |
| COc1c2ccoc2nc2c(OC)c(OCC(OC(C)=O)C(C)(C)O)ccc12 (stereo not given) | -24% |  |
| C/C=C(\C)C(=O)OC(C)(C)[C@H]1Cc2cc3ccc(=O)oc3cc2O1 | 6.9% |  |
| CC(C)(OC1OC(CO)C(O)C(O)C1O)[C@H]1Oc2ccc3ccc(=O)oc3c2[C@H]1O (stereo not given in full) | -93.3% |  |
| Nc1nc2c(ncn2[C@@H]2O[C@H](COP(=O)(O)OP(=O)(O)OP(=O)(O)O)[C@@H](O)C2O)c(=O)[nH]1 (stereo not given in full) | 11.4% |  |
| OC[C@H]1O[C@@H](O[C@@H]2OC=C[C@H]3[C@H](O)[C@@H]4O[C@]4(CO)[C@@H]23)[C@H](O)[C@@H](O)[C@@H]1O | -5.34% |  |
| COc1c(OC)c(O)c2c(=O)cc(-c3c(O)cccc3O)oc2c1OC | -1.13% |  |
| CC(C)(O)c1cc2nc(-c3cnc(N)nc3)nc(N3CCOCC3)c2s1 |  | 769 nM (active) |

| Compound | activity change, negative = lower viability | Potency |
| --- | --- | --- |
| CC1(C)C2=CCCC(C)(C)[C@]23CC[C@H]1C3 | 9.58% [at 115 µM] |  |
| COc1ccc2c(=O)c(-c3ccccc3)c(C)oc2c1 | 18.6% |  |
| COc1ccc([C@@H]2CC(=O)c3c(O)cc(O[C@@H]4OC(CO[C@@H]5OC(C)[C@H](O)[C@@H](O)[C@H]5O)[C@@H](O)[C@H](O)[C@H]4O)cc3O2)cc1O (stereo not given in full) | 11.4% |  |
| COc1cc2c(c(OC)c1OC)-c1c(cc3c(c1OC)OCO3)CC(C)C(C)C2 (stereo not given) | 16.1% |  |
| O=C(CNC(=O)c1ccccc1)c1ccccc1 | -0.866% |  |
| COc1ccc([C@@H]2CC(=O)c3c(O)cc(O[C@@H]4O[C@H](CO)[C@@H](O)[C@H](O)[C@H]4O[C@@H]4O[C@@H](C)[C@H](O)[C@@H](O)[C@H]4O)cc3O2)cc1 | 13.8% [at 24.7 µM] |  |
| CC1NC(C(=O)O)Cc2c1[nH]c1ccccc21 (stereo not given) | -2.7% |  |
| C=C[C@@]1(C)CC(=O)[C@]2(O)[C@@]3(C)[C@@H](O)CCC(C)(C)[C@@H]3[C@H](OC(C)=O)[C@H](O)[C@@]2(C)O1 | -33.4% |  |
| COc1ccc(CC(C)N)cc1 (stereo not given) | -1.57% |  |
| O=c1c2ccccc2nc2n1CCC2 | -31.2% |  |
| C=C1C(=O)OC2C1C(OC(=O)C(C)=CC)CC(=C)C1C(O)C3OC3(C)C21O (stereo not given) | -11.2% |  |
| COC(C)(C)[C@@H](O)COc1c2ccoc2cc2oc(=O)ccc12 | -20.5% |  |
| Cc1csc(NC(=O)c2sc3nc4c(c(C(F)(F)F)c3c2N)CCC4)n1 | 5.2% |  |
| O=C(OCCc1ccccc1)c1ccccc1 | -1.39% [at 115 µM] |  |
| COc1cccc2c(=O)c3ccoc3n(C)c12 | -8.76% |  |
| COc1ccc([C@@H](OC)[C@@]2(Cc3ccc(O)cc3)N=C(N)N(C)C2=O)cc1 | 0.8% |  |
| C[C@@H]1C[C@@H]2OC(=O)[C@]3(C)[C@H]2[C@@H](OC3(C)O)[C@]2(C)C(=O)C=C[C@H]12 (stereo not given in full) | -17.6% |  |
| COc1ccc(C(=O)/C=C/c2ccc(O)cc2)c(O)c1CC=C(C)C | 9.76% |  |
| CCCCN(CCCC)CC(O)c1cc(Cl)cc2c1-c1ccc(Cl)cc1C2=Cc1ccc(Cl)cc1 (stereo not given) | 1.34% |  |
| CCCCCCCCCC(=O)OCC | -94.4% [at 115 µM] |  |
